Experimental findings from PubChem BioAssay (NCATS) are described below.

The structures appear in SMILES notation. Results filed as inconclusive are left out. Values without a mark were called inactive. Calls of active or inactive are those of the source. Calls follow the shape of the dose curve; as a rule, active = well fitted cell-killing curve with a large enough effect; inconclusive = small, poorly fitted or top-dose-only effect, or effect the other way; inactive = no such curve, though single readings can be large or run the other way.
Potency is read from the fitted curve at half-maximal effect.

The assay in a line: Viability qHTS for spleen associated tyrosine kinase inhibitor (SYKi) naive MV4-11 cells (AID 1963823). Also: nearly all actives have a fitted effect of over 40% in size. To be noted: MV4-11 AML viability, CellTiter-Glo luminescence, 72 h; series mostly up to 45 µM; viability (% of control): at the top concentration. The method in brief:
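Compounds were dispensed acoustically onto plates, MV4-11 cells (SYKi-naive) added at 500 per well, and plates incubated 72 hr at 37 C. CellTiter-Glo was added and luminescence measured after 10 min.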
(In general: In qHTS, concentration-response curves come from the screen itself.)
Consider `C=CC(C)(C)c1[nH]c2ccccc2c1C1=C(O)C(=O)C(c2c[nH]c3c(CC=C(C)C)cccc23)=C(O)C1=O`, for which the Potency was 18.4 µM (active).

On to `COc1ccc(-c2ccccc2)cc1NS(=O)(=O)c1cc(Cl)cc(Cl)c1O`, for which the “viability (% of control)” value is 62.8% [at 17.3 µM].

`NC(=O)c1ccc(F)c2c1C[C@@H](N(C1CCC1)C1CCC1)CO2`: the “viability (% of control)” value was 65.3%.

With `CC(C)(O[C@@H]1O[C@H](CO)[C@@H](O)[C@H](O)[C@H]1O)C(OC(=O)/C=C\c1ccc(O)cc1)C(=O)OCc1ccc(O[C@@H]2O[C@H](CO)[C@@H](O)[C@H](O)[C@H]2O)cc1` (stereo not given in full), the “viability (% of control)” value was 30.1% [at 17.3 µM].

In the case of `CC(C)(O)/C=C/C1=CC(=O)[C@@](C)(O)C[C@H]1O`, the “viability (% of control)” value was 65.4%.

In the case of `COc1ccccc1CC(C(=O)O)N(C)C(=O)c1ccccc1` (stereo not given), the “viability (% of control)” value was 73.7%.

`C/C=C(/C)C(=O)OC1C(OC(C)=O)C23C(O)OC4(CCC5C6(C)CCC(OC7OC(C(=O)O)C(O)C(OC8OC(CO)C(O)C(O)C8OC8OC(C)C(O)C(O)C8OC8OCC(O)C(O)C8O)C7OC7OC(CO)C(O)C(O)C7O)C(C)(C)C6CCC5(C)C4(C)CC2OC(C)=O)C3CC1(C)C` (stereo not given): the viability (% of control) is 43.2% [at 9.25 µM].

Regarding `CC(=O)NC1C(OC(C)(C)C2CCC3(C)C=C(C4CCC5C4(C)CC(O)C4OC(C(C)(C)O)CCC45C)CCC3O2)OC(CO)C(O)C1O` (stereo not given), the Potency was 1.93 µM (active).

On to `C[C@@H]1[C@H]2[C@H](O[C@@H]3O[C@H](CO)[C@@H](O)[C@H](O)[C@H]3O)OC=C(C(=O)O)[C@H]2C[C@@H]1O`, for which the “viability (% of control)” value was 68.6%.

With `C=C1C(=O)OC2CC(C)C(CCC(C)=O)=CCC12` (stereo not given), the Potency is 8.2 µM (active).

As for `Cc1csc2c(N[C@@H](C)CN3CCN(S(=O)(=O)c4ccc(Cl)c(Cl)c4)CC3)ncnc12`, the Potency is 0.259 µM (active).

Consider `CCCCC1CCC(c2nc(-c3ccncc3)no2)CC1` (stereo not given), for which the “viability (% of control)” value was 56.8%.

For `CC[C@H]1CN(c2nc(N)c(C(N)=O)nc2Cl)CCN1C1CCN(Cc2ccc(Cl)cc2)CC1`, the “viability (% of control)” value is 62.9%.

On to `CCOc1cc(CC(=O)NC(CC(C)C)c2ccccc2N2CCCCC2)ccc1C(=O)O` (stereo not given), for which the “viability (% of control)” value is 75.9%.

Regarding `NC(=O)c1ncn(C2O[C@H](CO)[C@@H](O)[C@H]2O)c1N` (stereo not given in full), the “viability (% of control)” value was 89.1%.

For the compound `C/C=C/C=C/C(O)=C1\C(O)=C(C)C(=O)[C@@]2(C)OC(=O)[C@@](C)(NC(=O)/C=C/C(=O)O)[C@@H]12`, the “viability (% of control)” value was 71.2% [at 17.3 µM].

Regarding `C[C@H]1/C=C/C=C/C=C/C=C/C=C/[C@@H](O)[C@H](C(=O)O)[C@H](O)C[C@H](O)CCC[C@H](O)C[C@H](O)C[C@H](O)[C@@H](C)C(=O)O[C@@H]1C`, the “viability (% of control)” value was 74.2% [at 17.3 µM].

With `C/C=C(\C)C(=O)OCC1OC(OC2OC(COC(=O)/C(C)=C/C)C(OC3OC(CO)C(OC(=O)/C(C)=C/C)C(OC(=O)/C(C)=C/C)C3O)C(O)C2O)C(O)C(O)C1OC1OC(CO)C(OC(=O)/C(C)=C/C)C(OC(=O)/C(C)=C/C)C1O` (stereo not given), the viability (% of control) is 65% [at 9.25 µM].

`CC(CC12CCCN1C(=O)C1CCCN1C2=O)OC(N)=O` (stereo not given): the “viability (% of control)” value was 77.8%.

As to `CC(C)C[C@H](CC(=O)NO)C(=O)N[C@@H](Cc1ccc2ccccc2c1)C(=O)N[C@@H](C)C(=O)NCCN`, the “viability (% of control)” value is 82.2%.

For the compound `CC(=O)O[C@H]1CC2C(COC(=O)CC(C)C)=CO[C@@H](OC(=O)CC(C)C)C2[C@]12CO2` (stereo not given in full), the Potency was 1.42 µM (active).

As to `CC(C)C(NC(=O)c1ccc2ccccc2n1)C(=O)NC(CC(=O)O)C(=O)COc1c(F)cccc1F` (stereo not given), the “viability (% of control)” value was 64.3%.

For `OC[C@@]1(O)CO[C@@H](OC[C@H]2O[C@@H](Oc3c[nH]c4ccccc34)[C@H](O)[C@@H](O)[C@@H]2O)[C@@H]1O`, the “viability (% of control)” value was 48% [at 17.3 µM].

On to `CC1=C2C(=O)C=C(CO)C2[C@H]2OC(=O)[C@H](C)[C@@H]2[C@@H](OC(=O)Cc2ccc(O)cc2)C1` (stereo not given in full), for which the “viability (% of control)” value is 74.2% [at 17.3 µM].

Take `OC[C@H]1O[C@@H](OCCc2ccc(O)cc2)[C@H](O[C@@H]2OC[C@](O)(CO)[C@H]2O)[C@@H](O)[C@@H]1O`: the “viability (% of control)” value is 85% [at 17.3 µM].

As to `COc1cc(C2Oc3c(OC)cc(CCCO)cc3C2CO)ccc1O[C@H]1O[C@H](C)[C@@H](O)[C@H](O)[C@@H]1O` (stereo not given in full), the “viability (% of control)” value is 80.9% [at 17.3 µM].

Turning to `CC(=O)O[C@H](C[C@@H](C)[C@H]1C(=O)[C@H](O)[C@@]2(C)[C@@H]3CCC4C(C)(C)[C@@H](O[C@@H]5OC[C@H](O)[C@H](O)[C@H]5O)CC[C@@]45C[C@@]35CC[C@]12C)[C@@H]1OC1(C)C` (stereo not given in full), the “viability (% of control)” value was 68.6% [at 17.3 µM].

For `CC(C)S(=O)(=O)N[C@H]1CCOC[C@@H]1c1ccc(-c2ccc(C#N)s2)cc1`, the “viability (% of control)” value was 59.3%.

As to `CC(C)c1c(NC(=O)Nc2ccc(Cl)cc2)c(=O)n(-c2ccccc2)n1C`, the “viability (% of control)” value was 61.4%.

Turning to `CC(N)C1CCC(C(=O)Nc2ccncc2)CC1` (stereo not given), the “viability (% of control)” value is 65.8%.

Regarding `C[C@@H]1CC2C3C[C@H](F)C4=CC(=O)C=C[C@]4(C)[C@@]3(F)[C@@H](O)C[C@]2(C)[C@@]1(OC(=O)c1ccco1)C(=O)SCF` (stereo not given in full), the Potency was 6.61 µM (active).

Turning to `O=C1OC(/C=C/c2ccccc2)=NC/1=C\c1cccnc1`, the “viability (% of control)” value is 80.8%.

`C=C1CCC2C(C)(COC(C)=O)CCCC2(C)C1CCC(C)CC(=O)O` (stereo not given): the “viability (% of control)” value was 72.8%.

Take `COc1ccc(C2=CC(=O)OC2Cc2ccc(O)cc2)c(O)c1` (stereo not given): the “viability (% of control)” value is 66.8%.

As to `Nc1ccc(S(=O)(=O)Nc2nccs2)cc1`, the Potency entry is “inactive”.

With `CC(C(O)/C=C/C(C)(C)O)C1CCC2(C)C3C(=O)C=C4C(CCC(O)C4(C)C)C3(C)CCC12C` (stereo not given), the “viability (% of control)” value was 82.3% [at 17.3 µM].

`O=C(O)c1cn(C2CC2)c2cc(N3C[C@@H]4C[C@H]3CN4)c(F)cc2c1=O`: the “viability (% of control)” value is 52.8%.

`COc1ccc2c(c1)N1C(=O)C[C@@]34C=CC[N@+]5([O-])CC[C@H]2[C@H](CC3)[C@@]145`: the Potency is 6.4 µM (active).

On to `Cc1cc(N(C)C)ccc1-c1nc2ccc(-c3nc4ccc(N5CCN(C)CC5)cc4[nH]3)cc2[nH]1`, for which the Potency is 0.411 µM (active).

As for `CC(=O)CC1CCC(C(C)C(=O)OCC(O)CO)O1` (stereo not given), the “viability (% of control)” value is 62.5%.
